Experimental data reported in PubChem BioAssay AID1159577 (Broad Institute, 2015).
About 240 (18%) of roughly 1,300 compounds were called active. Roughly 8% stayed inconclusive and do not appear here. The rule behind the calls is not given here. A selection follows. A call without a number means that no potency is given here. Potency and affinity values are given separately.

Assay: HepG2 cell cytotoxicity, dose response, cytotoxicity control, cherry-picked samples (AID 1159577)
Details: HepG2 cytotoxicity counterscreen, plate reader; series mostly up to 19.5 µM

| SMILES | outcome |
| --- | --- |
| C[C@H]1CN([C@@H](C)CO)C(=O)c2c(c3ccccc3n2C)-c2ccccc2CO[C@H]1CN(C)S(=O)(=O)c1ccc(C(F)(F)F)cc1 | inactive |
| COCC(=O)N1[C@H](C#N)[C@@H](c2ccccc2-c2ccccc2)[C@H]1CO | inactive |
| COc1ccc2c3c(n(C)c2c1)[C@@H](CO)N(C(=O)c1ccc(F)cc1)CC31CN(C(=O)Nc2ccc(F)cc2)C1 | inactive |
| COc1ccc(C#Cc2ccc3c(c2)O[C@@H](CN(C)C(=O)Nc2cccc(OC)c2)[C@@H](C)CN([C@H](C)CO)S3(=O)=O)cc1 | inactive |
| O=C(c1ccccn1)N1CC2(C1)[C@@H](c1ccccc1)[C@H](CO)N2Cc1ccc(Cl)cc1 | inactive |
| COc1ccc(C#Cc2ccc([C@H]3[C@H]4CN(C(=O)c5ccc(F)cc5)CC(=O)N4[C@H]3CO)cc2)cc1 | inactive |
| C[C@H](CO)N1C[C@H](C)[C@@H](CN(C)C(=O)Nc2ccc(F)cc2)OCc2ccccc2-c2c(n(C)c3ccccc23)C1=O | inactive |
| COc1ccc2c3c([nH]c2c1)[C@@H](CO)N(C(=O)c1cccc(F)c1)CC31CCN(C(=O)c2ccccc2)CC1 | inactive |
| COc1ccc2c3c([nH]c2c1)[C@@H](CO)N(C(=O)Cc1ccccc1)CC31CCN(C(=O)Cc2ccccc2)CC1 | inactive |
| CCC(=O)N1CC2(C1)CN(C(=O)Nc1ccccc1F)[C@H](CO)c1[nH]c3cc(OC)ccc3c12 | inactive |
| CCC(=O)N1CC2(CCN(C(=O)Nc3ccccc3F)CC2)c2c([nH]c3cc(OC)ccc23)[C@H]1CO | inactive |
| COc1cccc(-c2ccc3c(c2)[C@@H]2[C@@H](CCN2C(=O)C2CCCC2)[C@H](CO)N3)c1 | inactive |
| CN(C)c1ccc2c(c1)[C@@H]1C[C@@H](CC(=O)N3CCc4ccccc4C3)O[C@@H](CO)[C@@H]1O2 | inactive |
| O=C(c1ccc(F)cc1)N1CC(=O)N2[C@H](CO)[C@H](c3ccc(C#Cc4ccc(F)cc4)cc3)[C@H]2C1 | inactive |
| CCC(=O)N1CCC2(CC1)CN(Cc1cc(F)ccc1F)[C@@H](CO)c1[nH]c3cc(OC)ccc3c12 | inactive |
| COc1ccccc1C#Cc1ccc([C@@H]2[C@H](C#N)N(C(=O)C3CCCC3)[C@H]2CO)cc1 | inactive |
| COc1ccccc1C#Cc1ccc([C@H]2[C@@H](C#N)N(C(=O)C3CCCCC3)[C@H]2CO)cc1 | inactive |
| COc1cccc(C#Cc2ccc([C@H]3[C@@H](C#N)N(C(=O)C4CCCC4)[C@@H]3CO)cc2)c1 | inactive |
| COc1cccc(C#Cc2ccc([C@@H]3[C@@H](C#N)N(C(=O)C4CCCCC4)[C@H]3CO)cc2)c1 | inactive |
| COCC(=O)N1CC2(C1)CN(Cc1ccccc1F)[C@@H](CO)c1[nH]c3cc(OC)ccc3c12 | inactive |
| C[C@H](CO)N1C[C@H](C)[C@@H](CN(C)C(=O)C2CCCCC2)Oc2ncc(/C=C/c3ccccc3)cc2C1=O | inactive |
| O=C(C[C@H]1C=C[C@H](NC(=O)Cc2ccccn2)[C@H](CO)O1)NCCc1ccccc1 | inactive |
| C[C@H]1CN([C@@H](C)CO)S(=O)(=O)c2ccc(C#Cc3ccccc3)cc2O[C@@H]1CN(C)C(=O)C1CC1 | inactive |
| O=C(C[C@H]1C=C[C@@H](NC(=O)Nc2ccccc2F)[C@H](CO)O1)NCc1ccc(-c2ccccc2)cc1 | inactive |

| SMILES | outcome |
| --- | --- |
| OC[C@@H]1Nc2ccc(C#Cc3cccc(F)c3)cc2[C@@H]2NCC[C@H]12 | inactive |
| O=C(c1ccccc1F)N1CC[C@H]2[C@H](CO)Nc3ccc(C#Cc4ccc(F)cc4)cc3[C@H]21 | inactive |
| COc1ccccc1C#Cc1ccc2c(c1)[C@H]1NCC[C@H]1[C@@H](CO)N2 | inactive |
| O=C(c1cccc(F)c1)N1CC[C@H]2[C@H](CO)Nc3ccc(C#Cc4cccc(F)c4)cc3[C@H]21 | inactive |
| COc1ccc(CN2C[C@@H](C)[C@H](OC)CN(C)C(=O)c3ccc(NC(=O)c4nc5ccccc5s4)cc3OC[C@H]2C)cc1 | inactive |
| CCCN(C)C[C@@H]1Oc2cc(C#Cc3ccccc3)ccc2S(=O)(=O)N([C@@H](C)CO)C[C@@H]1C | inactive |
| COc1cccc(NC(=O)N2[C@@H](CO)[C@H](c3ccccc3)[C@@H]2CNCC(C)C)c1 | inactive |
| O=C(c1cccc(F)c1)N1CC(=O)N2[C@H](CO)[C@H](c3ccc(-c4cccnc4)cc3)[C@H]2C1 | inactive |
| CO[C@H]1CN(C)C(=O)c2cc(NC(=O)c3cc(C)on3)ccc2OC[C@H](C)N(C(=O)C2CC2)C[C@H]1C | inactive |
| COc1ccc2c3c(n(C)c2c1)[C@@H](CO)N(C(=O)C1CC1)CC31CN(C(=O)Nc2cccc(F)c2)C1 | inactive |
| C[C@H](CO)N1C[C@H](C)[C@@H](CN(C)C(=O)c2ccccc2F)Oc2ncc(C#Cc3cccc(F)c3)cc2C1=O | inactive |
| COCC#Cc1ccc([C@H]2[C@H](CO)N3C(=O)CN(C(=O)CN4CCOCC4)C[C@@H]23)cc1 | inactive |
| COc1ccc(C#Cc2ccc3c(c2)[C@@H]2[C@@H](CCN2C(=O)C2CCCC2)[C@H](CO)N3)cc1 | inactive |
| CC(C)(C)[S@@](=O)N1Cc2cc(C(=O)NCCN3CCCCC3)nc(-c3cccc(-c4ccc(C#N)cc4)c3)c2[C@H]1CCO | inactive |
| CN1CCN(C(=O)C[C@H]2C[C@@H]3c4cc(NC(=O)Nc5ccc(C(F)(F)F)cc5)ccc4O[C@@H]3[C@@H](CO)O2)CC1 | inactive |
| COCC(=O)N1CC2(C1)CN(C(=O)CN1CCOCC1)[C@@H](CO)c1c2c2ccc(OC)cc2n1C | inactive |
| CCCN(C)C[C@H]1Oc2cc(C#Cc3cccnc3)ccc2S(=O)(=O)N([C@H](C)CO)C[C@H]1C | inactive |
| CO[C@H]1CN(C)C(=O)c2ccc(NC(=O)CC(F)(F)F)cc2OC[C@@H](C)N(CC2CC2)C[C@H]1C | inactive |
| CCCC#Cc1ccc2c(c1)O[C@H](CN(C)C(=O)Nc1ccc(OC)cc1)[C@H](C)CN([C@H](C)CO)S2(=O)=O | inactive |
| N#Cc1ccc(-c2ccc3c(c2)[C@@H]2[C@@H](CCN2C(=O)C2CCC2)[C@@H](CO)N3)cc1 | inactive |
| COc1ccc2c3c([nH]c2c1)[C@@H](CO)N(C(=O)CN(C)C)CC31CCN(CC2CCCCC2)CC1 | inactive |
| COc1ccc2c3c([nH]c2c1)[C@@H](CO)N(C(C)=O)CC31CN(C(=O)CN2CCOCC2)C1 | inactive |
| COc1ccc(CN2CC3(C2)CN(Cc2ccc4c(c2)OCO4)[C@H](CO)c2[nH]c4cc(OC)ccc4c23)cc1 | inactive |
| COc1ccc(CN2CC3(CN(C(C)=O)C3)c3c([nH]c4cc(OC)ccc34)[C@@H]2CO)cc1 | inactive |

| SMILES | outcome |
| --- | --- |
| CO[C@H]1CN(C)C(=O)c2cc(NC(=O)c3ccccc3F)ccc2OC[C@H](C)N(C)C[C@H]1C | inactive |
| COc1ccccc1CNC(=O)C[C@H]1C[C@@H]2c3cc(NC(=O)Nc4ccc(C(F)(F)F)cc4)ccc3O[C@@H]2[C@H](CO)O1 | inactive |
| C[C@H]1CN([C@@H](C)CO)C(=O)Cc2cc(NC(=O)CCC(F)(F)F)ccc2O[C@H]1CN(C)S(C)(=O)=O | inactive |
| COc1ccccc1C#Cc1ccc2c(c1)[C@H]1[C@H](CCN1C(=O)CN1CCOCC1)[C@@H](CO)N2 | inactive |
| CO[C@@H]1CN(C)C(=O)c2ccc(NC(=O)Nc3ccccc3F)cc2OC[C@@H](C)N(CC2CC2)C[C@H]1C | inactive |
| C[C@H](CO)N1C[C@H](C)[C@H](CN(C)C(=O)Cc2ccncc2)Oc2cc(C#CC3CCCC3)ccc2S1(=O)=O | inactive |
| COc1ccc(CN2C[C@@H](C)[C@@H](OC)CN(C)C(=O)c3cc(NC(=O)c4nc5ccccc5s4)ccc3OC[C@H]2C)cc1 | inactive |
| CCCN(C)C[C@@H]1Oc2cc(C#Cc3ccncc3)ccc2S(=O)(=O)N([C@H](C)CO)C[C@@H]1C | inactive |
| COc1ccc(NC(=O)N(C)C[C@@H]2Oc3cc(-c4ccc(C)cc4)ccc3S(=O)(=O)N([C@H](C)CO)C[C@H]2C)cc1 | inactive |
| CCS(=O)(=O)N1CCCCN2[C@H](CO)[C@H](c3ccc(C#Cc4ccccc4OC)cc3)[C@@H]2C1 | inactive |
| CCC(=O)Nc1ccc2c(c1)OC[C@@H](C)N(Cc1cccc(F)c1)C[C@@H](C)[C@H](OC)CN(C)C2=O | inactive |
| CCCNC(=O)Nc1ccc2c(c1)OC[C@@H](C)N(Cc1ccccc1)C[C@@H](C)[C@H](OC)CN(C)C2=O | inactive |
| COCC(=O)N1[C@H](C#N)[C@@H](c2ccccc2C2=CCCC2)[C@@H]1CO | inactive |
| COc1ccc2c3c(n(C)c2c1)[C@H](CO)N(C(=O)Nc1ccc(F)cc1)CC31CN(C(=O)c2ccc3c(c2)OCO3)C1 | inactive |
| C[C@@H]1CN([C@H](C)CO)C(=O)c2ccccc2-c2ccccc2CO[C@H]1CN(C)C(=O)Nc1cccc(C(F)(F)F)c1 | inactive |
| C[C@H]1CN([C@@H](C)CO)C(=O)c2ccccc2-c2ccccc2CO[C@H]1CN(C)Cc1cccc(C(F)(F)F)c1 | inactive |
| C[C@@H]1CN([C@H](C)CO)C(=O)c2ccccc2-c2ccccc2CO[C@@H]1CN(C)Cc1ccc(C(F)(F)F)cc1 | inactive |
| C[C@@H]1CN([C@@H](C)CO)C(=O)c2ccccc2-c2ccccc2CO[C@H]1CN(C)C(=O)Nc1cccc(C(F)(F)F)c1 | inactive |
| C[C@H]1CN([C@@H](C)CO)C(=O)c2ccccc2-c2ccccc2CO[C@H]1CN(C)Cc1ccc(-c2ccccc2)cc1 | inactive |
| C[C@H]1CN([C@@H](C)CO)C(=O)c2ccccc2-c2ccccc2CO[C@H]1CN(C)Cc1ccc(Oc2ccccc2)cc1 | inactive |
| C[C@H](CO)N1C[C@H](C)[C@H](CN(C)C(=O)Nc2ccc(N3CCCCC3)cc2)OCc2cnnn2CCCC1=O | inactive |
| CCCC(=O)N1CC2(C1)CN(Cc1ccccc1F)[C@H](CO)c1c2c2ccc(OC)cc2n1C | inactive |
